VHR inh abs = DUSP3 (human) phosphatase inhibition; P51452; recombinant VHR phosphatase, pNPP absorbance; inhibition, % at 13.3 µM; 0.52% of 290,000 active; AID 1654; in the data active = inhibition above about 50%
Target sequence (P51452 whole entry, looked up): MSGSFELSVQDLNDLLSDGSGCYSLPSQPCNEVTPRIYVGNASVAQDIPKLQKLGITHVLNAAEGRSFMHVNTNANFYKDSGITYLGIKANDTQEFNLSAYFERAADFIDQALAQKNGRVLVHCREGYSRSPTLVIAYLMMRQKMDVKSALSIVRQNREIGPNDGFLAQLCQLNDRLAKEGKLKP
SARS 3CLpro inh = SARS-CoV 3CLpro protease inhibition; P0C6X7; recombinant SARS-CoV 3CLpro, quenched FRET peptide cleavage; inhibition, % at 6 µM; 0.14% of 290,000 active; AID 1706; in the data active = inhibition above about 12%
PfHsp40 yeast = rescue of PfHsp40-mediated yeast toxicity. S. cerevisiae expressing PfHsp40, growth rescue, ATP luminescence. growth rescue, % at 12.5 µM. 0.68% of 340,000 active. AID 504582; in the data active = growth rescue above about 28%, passing the limit was not always enough;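 note: yeast W303a lacking pdr1 and pdr3 grown in galactose medium; growth measured after three days at 30 °C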
BJeLR lethal = BJeLR cell viability loss; inhibition, % (test concentration not listed); AID 1554; BJeLR (HRASV12) viability, CellTiter-Glo ATP luminescence, 48 h; 0.17% of 300,000 active; in the data active = inhibition above about 50%
BH1578 lux ind = inducers of Vibrio cholerae quorum light production without autoinducers | V. cholerae BH1578 lux reporter, luminescence, 6 h | activation, % at 18.7 µM | 0.16% of 350,000 active | AID 588436; in the data active = activation mostly above about 9.7%, no sharp cut-off
MazEF act = activators of E. coli MazEF toxin-antitoxin RNase; FAM/BHQ RNA-DNA oligo cleavage fluorescence, 5 h; activation, % at 20 µM; 0.32% of 350,000 active; in the data active = activation above about 50%
Target sequence (P0AE70 whole entry, looked up): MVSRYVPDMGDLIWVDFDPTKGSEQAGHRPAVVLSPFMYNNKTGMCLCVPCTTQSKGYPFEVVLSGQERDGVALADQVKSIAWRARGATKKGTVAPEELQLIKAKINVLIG
Numbers without * were called inactive; i = inactive; / = not tested or not shown; + = active, no number. Hits are enriched below; roughly 1.7% of the tested compounds scored in any of these assays.

SMILES	VHR inh abs	SARS 3CLpro inh	PfHsp40 yeast	BJeLR lethal	BH1578 lux ind	MazEF act
OC(Cn1cncn1)c1ccc(Cl)cc1 (configuration not stated)	6	1	-1	8	i	-1
COC(=O)Cc1ccc(NC(=S)N2CCN(c3ccc(OC)cc3)CC2)cc1	12	5	-1	-3	2	-2
Cc1ccc(S(=O)(=O)Nc2nc3ccccc3nc2N2CCN(c3ccccc3F)CC2)cc1	50*	3	0	-2	i	-13
Cc1c(N=Cc2c(O)n(C)c(=O)c3ccccc23)c(=O)n(-c2ccccc2)n1C	10	5	0	2	1	300*
Cc1ccc(CNC(=O)CCC2CCCN(C(=O)CCC(F)(F)F)C2)o1 (configuration not stated)	16	3	0	-6	0	4
C/C(=N\NC(=O)CN1CCCCC1)c1ccccc1O	53*	2	-1	0	-1	-3
O=C(CCS(=O)(=O)c1ccc(Br)cc1)N1CCN(c2ccc(Cl)cc2)CC1	6	-2	0	-4	0	-2
O=C(Nc1ccc(S(=O)(=O)NCc2ccccc2)cc1)c1ccccc1[N+](=O)[O-]	-1	3	1	-11	0	116*
O=C(NNC(=O)c1cccc2ccccc12)c1ccc(Br)cc1	/	/	0	/	-1	66*
COc1ccc(S(=O)(=O)NCc2ccncc2)cc1NC(=O)c1ccc(Cl)cc1	/	/	6	13	i	-5
CCN(CC)S(=O)(=O)c1ccc(C(=O)/C=C/c2ccc(-c3ccc([N+](=O)[O-])cc3)o2)cc1	4	0	0	18	-1	298*
Cc1c(NC(=S)NC(=O)c2ccccc2)c(=O)n(-c2ccccc2)n1C	/	/	2	3	0	-3
Cc1ccc(NC(=O)COC(=O)C2=NN(c3ccccc3)C(=O)CC2)c(Br)c1	/	/	0	/	-2	2
Cc1c(N/N=C(\C#N)C(=O)c2ccc(Cl)cc2)c(=O)n(-c2ccccc2)n1C	7	3	99*	13	0	-2
CCn1c(=O)c(C(=O)NCc2ccc(OC)c(OC)c2)c(O)c2ccccc21	12	4	0	4	i	0
COc1ccc(CC(=O)OCC(=O)N(C)C2CCS(=O)(=O)C2)cc1OC (configuration not stated)	/	/	0	0	-1	6
N#Cc1ccccc1OCC(=O)Nc1ccc(S(=O)(=O)N2CCOCC2)cc1	/	/	2	/	5	6
CCC(C(=O)Oc1c(C(C)C)cccc1C(C)C)c1ccccc1 (configuration not stated)	/	/	0	/	-1	-17
O=C(c1ccc2nc[nH]c2c1)N1CCN(c2cccc(Cl)c2)CC1	10	0	9	2	-1	0
OCCC1CN(Cc2cn[nH]c2C2CCCCC2)CCN1Cc1ccccc1 (configuration not stated)	31	2	0	-25	0	8
O=C(Nc1nnc(-c2ccccc2)o1)C1CCCN1S(=O)(=O)c1cccs1 (configuration not stated)	/	/	0	8	i	-2
Cc1ccc(CN=C(N)Nc2nc(C)cc(C)n2)cc1	57*	-1	0	23	-1	8
Cc1ccccc1NC(=O)Nc1cc(S(N)(=O)=O)ccc1C	6	1	-1	1	0	-4
Cc1ccccc1NC(=O)c1ccc(C)c(S(=O)(=O)Nc2ccccn2)c1	10	-1	1	-1	0	0
CCc1c(C)c2ccc(OCC(=O)NCC3CCC(C(=O)O)CC3)cc2oc1=O (configuration not stated)	16	2	0	-5	0	1
SMILES	VHR inh abs	SARS 3CLpro inh	PfHsp40 yeast	BJeLR lethal	BH1578 lux ind	MazEF act
COc1ccccc1NC(=O)CCSCCC(=O)Nc1ccccc1OC	2	0	45*	-9	0	4
Cc1cc(-c2ccccc2)n(-c2cc(N/N=C/c3ccccc3O)ncn2)n1	-8	5	582*	/	0	3
Cc1cc(C)cc(NC(=O)c2cc3c(=O)n4ccccc4nc3s2)c1	36	-5	1	-7	-1	70*
O=C(COC(=O)c1ccc([N+](=O)[O-])o1)NCCCc1ccccc1	/	/	45*	/	i	-5
CC1CCN(C(=O)C2CCN(S(=O)(=O)c3ccc(-n4cnnn4)cc3)CC2)CC1	3	5	1	1	0	2
Cn1ncc(Cl)c1C(=O)Nc1cccc(Cl)c1	-22	-3	0	-2	i	4
CCC(C)(C)c1ccc(OCCCC[n+]2cccc(C)c2C)c(C(C)(C)CC)c1	21	4	45*	57*	i	-15
COc1cc(C(=O)NCCNC(=O)c2cnccn2)cc(OC)c1OC	3	0	0	-2	0	10
O=C(Oc1cccc(OC(=O)c2ccco2)c1)c1ccco1	56*	0	-2	-2	0	7
Cc1nnc2n1N=C(c1ccc(F)cc1F)CS2	/	/	0	/	i	8
CCn1c(C)nc2cc(-c3nc4n(n3)Cc3ccccc3-4)ccc21	30	-4	-4	63*	-6	2
O=C(CNC(=O)C1COc2ccccc2O1)N/N=C\c1ccccc1Cl (configuration not stated)	56*	-1	-1	9	i	5
COc1ccc(CCNC(=O)COC(=O)c2ccc([N+](=O)[O-])o2)cc1	/	/	123*	/	i	9
CSc1ccc(C(=O)NCC(c2ccco2)N(C)C)cc1[N+](=O)[O-] (configuration not stated)	6	11	0	-6	0	10
CCOC(=O)C1=CN(Cc2cccc(F)c2)S(=O)(=O)N(CC)C1c1ccc2ccccc2c1 (configuration not stated)	/	/	-2	/	0	3
CN(C)c1ccc(NC(=O)C2CCCN(S(=O)(=O)c3ccccc3)C2)cc1 (configuration not stated)	56*	3	0	-2	0	8
C/C(CC(=O)Nc1cc(C)ccn1)=N\NC(=O)c1cccc(F)c1	52*	1	-1	5	0	5
CCN1C(=O)[C@H]2[C@@H](c3ccc(C)cc3)N3C(=O)N(c4ccc(C)cc4)C(=O)[C@@]3(CC)[C@H]2C1=O	/	/	-2	-5	-1	4
CCOc1ccc(C(C)=O)cc1COC(=O)c1ccccc1C(=O)N(C)Cc1ccccc1	/	/	96*	/	-6	0
CC(C(=O)N1CCc2ccccc21)N1CCN(Cc2ccccc2)CC1 (configuration not stated)	21	2	0	-3	i	6
O=C(Nc1ccccc1)c1ccc(NCC2CCCO2)c([N+](=O)[O-])c1 (configuration not stated)	-8	-5	-2	-1	0	5
CCOC(=O)c1cc2c(=O)n3ccccc3nc2n(Cc2ccc(Cl)cc2)c1=N	/	/	0	/	0	+
O=S(=O)(Nc1nc2ccccc2nc1N1CCc2ccccc2C1)c1ccc(Cl)cc1	2	6	1	13	0	18
CCN1CCN(C(=S)NCCc2ccccc2)CC1	57*	3	0	8	13	6
CSc1nsc(NN)n1	/	/	/	/	i	9
CCOc1ccc2c(c1)S/C(=C\c1cccs1)C(=O)N2	0	3	3	29	0	77*
